These results are taken from PubChem BioAssay (NCI).

About 83,000 compounds went through this panel and 20% of them were active in at least one assay; those are over-represented in the sample as a whole.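 Assay: single dose, 48 h. Readout: percent growth (0 = no net growth; negative = cell death). Active: <10.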 A number with no mark means an inactive call. Calls of active or inactive are those of the source.

Some test systems named below: EKVX NSCLC; SN12C renal; UO-31 renal; TK-10 renal; ACHN renal; CAKI-1 renal; A498 renal; CCRF-CEM leukemia; MOLT-4 leukemia; SR leukemia.
Holding throughout (test): NCI-60 one-dose screen, 48 h (100 = growth as untreated, 0 = no growth, -100 = all killed)
What all share (settings): 10 µM unless noted

As for `COc1ccc(-c2nn(-c3ccccc3)cc2/C=C2\SC(=S)N(CCc3ccc(O)cc3)C2=O)cc1`, the growth in the test on EKVX NSCLC was 84.6%; in the test on SN12C renal, 81.9%; in the test with UO-31 renal, 60%; in the test on TK-10 renal, 94.2%; with ACHN renal, 87.5%; in the test with CAKI-1 renal, 51.2%. In addition, the growth was 62.6% in the test on A498 renal, 76.5% in the test with CCRF-CEM leukemia, 68.3% in the test on MOLT-4 leukemia and 75.8% with SR leukemia.
Take `Cc1cc(O)c2c(c1)C[C@H]1[C@@H]3CC[C@H]4CC(=O)CC[C@]4(C)[C@H]3CC(=O)[C@]21C`: the growth in the test on EKVX NSCLC is 49.8%; in the test on SN12C renal, 81.3%; with UO-31 renal it was 113%; with TK-10 renal, 92.5%; in the test with ACHN renal, 94.7%; in the test on CAKI-1 renal it was 83.9%. Besides, the growth was 103% in the test with A498 renal, 58.8% in the test on CCRF-CEM leukemia, 53.7% in the test on MOLT-4 leukemia and 59.2% in the test on SR leukemia.
Turning to `Cc1nnc(Nc2ccc(NC(=O)Nc3ccc(Cl)cc3)cc2)c2ccccc12`, the growth is 44.2% with EKVX NSCLC; 60.1% with SN12C renal; 51.2% in the test on UO-31 renal; 51.7% in the test with TK-10 renal; 58.8% in the test on ACHN renal; 33.9% with CAKI-1 renal. The growth is 35.4% in the test on A498 renal, 11% in the test on CCRF-CEM leukemia, 9.76% (active) in the test with MOLT-4 leukemia and -3.51% (active) in the test on SR leukemia.
In the case of `N#Cc1c(N2CCOCC2)nc2sc3cc(Cl)ccc3n2c1=N`, the growth with EKVX NSCLC is 91.1%; in the test on SN12C renal it was 99.8%; in the test on UO-31 renal, 63.3%; in the test with TK-10 renal it was 160%; in the test with ACHN renal it was 98.3%; with CAKI-1 renal, 111%. Also, the growth is 121% in the test on A498 renal, 126% in the test with CCRF-CEM leukemia, 109% in the test on MOLT-4 leukemia and 108% in the test with SR leukemia.
In the case of `ClC1C2CC(c3ccccc32)C1Cl` (stereo not given), the growth with EKVX NSCLC is 123%; in the test on SN12C renal, 102%; in the test on UO-31 renal it was 108%; in the test on TK-10 renal it was 108%; with ACHN renal it was 104%; in the test with CAKI-1 renal, 118%. The growth in the test on A498 renal is 92.4%; in the test with CCRF-CEM leukemia it was 96.8%; in the test on MOLT-4 leukemia, 101%; in the test with SR leukemia, 106%.
For the compound `O=C(Nc1nc2ccccc2s1)c1cc(-c2ccc(F)cc2)n2nc(-c3ccccc3)cc2n1`, the growth with EKVX NSCLC is 68.8%; with SN12C renal it was 57.5%; in the test on UO-31 renal, 51.4%; in the test on TK-10 renal, 129%; in the test with ACHN renal it was 13.5%; in the test with CAKI-1 renal, 53.2%. The growth is -9.36% (active) in the test on A498 renal, 21.6% in the test with CCRF-CEM leukemia, 61.9% in the test on MOLT-4 leukemia and 18.6% in the test on SR leukemia.
`CC[C@]1(O)CC2CN(CCc3c([nH]c4ccccc34)[C@@](C(=O)OC)(c3cc4c(cc3OC)N(C)[C@H]3[C@@](O)(C(=O)OC)[C@H](OC(C)=O)[C@]5(CC)C=CCN6CC[C@]43[C@@H]65)C2)C1` (stereo not given in full): the growth in the test with EKVX NSCLC was 49.6%; with SN12C renal, 39.6%; in the test with UO-31 renal, 18.9%; in the test on TK-10 renal, 62.6%; in the test with ACHN renal, 21.9%; in the test on CAKI-1 renal it was 26.8%. Besides, the growth was -15.6% (active) in the test on A498 renal, 10.7% in the test on CCRF-CEM leukemia, 16.4% in the test on MOLT-4 leukemia and 10.2% in the test with SR leukemia.
As to `Cc1nc2c(O)cccc2cc1CO`, the growth with EKVX NSCLC is 107%; in the test on SN12C renal, 105%; with UO-31 renal, 103%; in the test on TK-10 renal it was 168%; with ACHN renal it was 110%; in the test on CAKI-1 renal it was 104%. Besides, the growth is 131% in the test on A498 renal, 107% with CCRF-CEM leukemia, 105% in the test on MOLT-4 leukemia and 67.7% with SR leukemia.
